TTR transcr act: increases transthyretin transcription. SH-SY5Y TTR promoter Gaussia luciferase, luminescence; 100% = recombinant luciferase protein wells. activation, % at 16.7 µM. 92,000 compounds, 1.3% hits. AID 1117267;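 active = activation above the mean of all tested compounds plus 3 SD, cut at about 9.5% in these data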;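 also: cells exposed to compounds for one day before reading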
TTR inh HuH7: HuH7 TTR transcription inhibition, counter-screen | shares compounds with TTR transcr act | HuH7 TTR promoter-Gaussia luciferase reporter, luminescence | inhibition, % at 16.7 µM | 1,100 compounds, 4% hits | AID 1117279;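 active = average inhibition above the solvent-only control wells' mean plus 3 SD, cut at about 15% in these data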;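 also: inhibitors lower well luminescence so higher value means more inhibition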
TTR up confirm: confirmation of human transthyretin transcription activators | shares compounds with TTR transcr act | SHSY5Y TTR promoter Gaussia luciferase, luminescence; 100% = purified Lucia enzyme wells, no cells | activation, % at 16.7 µM | 1,100 tested, under 10 active;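 active = mean activation above a set limit taken from the earlier primary screen, cut at about 11% in these data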
Of the large screens only hits and unclear results are named; the others gave an inactive call (follow-up assays come after a bar, where shown). Many of the other results were omitted from the sample, so hits are more common in it than they were.

Cc1cc(N2CCN(C(=O)c3ccco3)CC2)n2ncc(-c3ccccc3)c2n1	none
CCSc1nnc([C@@H]2CCCN2C(=O)OC(C)(C)C)o1	none
CCCCCCCCN1C(=O)[C@@H](CC(=O)NCc2cccc(C(F)(F)F)c2)C[C@@]2(C(=O)OC)C1=C[C@H](C(C)C)O[C@@H]2C1CC1	none
CCn1c(CCNC(=O)c2ccccc2Cl)n[nH]c1=S	TTR transcr act 22 | TTR inh HuH7 inactive | TTR up confirm inactive
COc1ccc(-c2cc(CCC(=O)N3CCN(c4cc(C)ccc4C)CC3)[nH]n2)cc1	none
O=C(O)CCc1ccccc1OC(=O)c1ccccc1	none
Cc1ccc(S(=O)(=O)NNC(=O)c2sc(NS(=O)(=O)c3ccccc3)nc2C)cc1	none
Cc1cccc(NC(=O)CSc2c3c(nc4ccccc24)CCC3)n1	none
CC1CN(C(=O)/C(C#N)=C2\N=C(NC(=O)c3ccc(F)cc3)c3ccccc32)CC(C)O1 (stereo not given)	none
CCn1c(Cc2ccccc2)n[nH]c1=S	none
Cc1coc2c(C)c3oc(=O)c4c(c3cc12)CCCC4	TTR transcr act 12 | TTR inh HuH7 inactive | TTR up confirm inactive
O=S(=O)(Nc1ccccn1)c1ccc(Br)cc1	none
O=S1(=O)c2c(cccc2N2CCC[C@H]2CO)OCCCN1C1CC1	none
CCOc1ccc(C(=O)NCc2ccccc2OC)cc1	TTR transcr act 15.1 | TTR inh HuH7 inactive | TTR up confirm inactive
CC(C)(Cc1nc2ccccc2[nH]1)C(=O)O	none
CCCC1CCC2(CC1)CCC2OC(=S)Nc1ccc(Cl)cc1 (stereo not given)	none
CCc1ccc(Cn2c(=O)n(Cc3ccc(C(=O)NCCCOC)cc3)c(=O)c3ccccc32)cc1	none
CCCCOC(=O)C1=C(C)Nc2ncnn2C1c1cc(OC)ccc1OC (stereo not given)	none
COc1cccc(C(=O)Nc2nnc(Cc3ccc(OC)c(OC)c3)s2)c1	none
COC(=O)C1=CC[C@@H](NC(=O)OC(C)(C)C)[C@H](O)[C@H]1O[Si](C)(C)C(C)(C)C	none
CCOC(=O)c1c(C)n(C)c2ccc(OCC(O)CNC(CC)CO)cc12 (stereo not given)	TTR transcr act 14 | TTR inh HuH7 inactive | TTR up confirm inactive
C=CC[C@@H](CC(=O)NCCO)C(=O)N[C@@H](COC(=O)[C@@H](CC=C)CC(=O)OC(C)(C)C)Cc1ccccc1	none
COc1cccc(OC)c1C(=O)OCC(=O)Nc1cccnc1Cl	none
Cc1ccc(Cn2c(=O)n(Cc3ccc(C(=O)NCC4COC4)cc3)c(=O)c3ccccc32)cc1	none
CCOc1ccc(-c2cc(C(C)=O)c3n(c2=O)CCC3)cc1	none
CCC(C)[C@H](NC(=O)[C@@H]1CSC2c3ccccc3C(=O)N21)C(=O)NC1CCCC1 (stereo not given in full)	none
O=C(CN1CCN(Cc2ccc3c(c2)OCO3)CC1)Nc1ccc(F)cc1	none
COc1cccc(NC(=O)CN(C)C(=O)c2cc(S(=O)(=O)Nc3ccccc3OC)ccc2C)c1	none
O=c1[nH]c(CN2CCCCC2)ccc1O	none
COc1cccc(NC(=O)Nc2c(-c3ccc(C(F)(F)F)cc3)nc3ncccn23)c1	none
c1ccc2c(c1)nc(NCc1ccc3c(c1)OCO3)n2CCN1CCOCC1	none
CC(C)CNC(=O)COCc1cc(-c2ccc3c(c2)OCO3)on1	TTR transcr act 12 | TTR inh HuH7 inactive | TTR up confirm inactive
COc1cc(CCN(C(=O)c2cc3ccccc3[nH]2)C(C)c2nc3ccccc3[nH]2)cc(OC)c1 (stereo not given)	TTR transcr act 13 | TTR inh HuH7 inactive | TTR up confirm inactive
O=C(CSc1nnc(-c2cccc(F)c2)o1)NC1CCCC1	none
C[C@@H]1CN([C@H](C)CO)C(=O)c2cc(NC(=O)Cc3cn(C)c4ccccc34)ccc2O[C@H]1CN(C)C(=O)Nc1ccc2c(c1)OCO2	none
Cc1onc(C(=O)N2CCN(C(c3ccc(F)cc3)c3ccc(F)cc3)CC2)c1[N+](=O)[O-]	none
Cc1nc(C)c(-c2ccc(SCc3ccc(Cl)cc3)nn2)s1	none
CCCCCCCCN1C(=O)[C@@H](CC(=O)N2CCCC2)C[C@@]2(C(=O)OC)C1=C[C@H](C(C)C)O[C@@H]2C1CC1	none
O=C1C(=O)N(Cc2ccc(-c3ccccc3)cc2)c2ccc(OC(F)(F)F)cc21	none
CCN1CCN(S(=O)(=O)c2ccc3c(c2)NC(=O)CS3)CC1	none
CC(C)c1ccc(NC(=O)O[C@@H]2CC[C@@]34CCCN3C(=O)CCC[C@H]4C2)cc1	none
CCc1c(C2(O)CCCCC2)[nH]c2cnccc12	TTR transcr act 13 | TTR inh HuH7 inactive | TTR up confirm inactive
CC(C)CN(C(=O)c1cccc(Cl)c1)c1c(N)n(CC(C)C)c(=O)[nH]c1=O	none
O=C(CSc1cc(Cl)ccc1Cl)N/N=C/c1ccc[nH]1	none
CCCCn1nnnc1C(c1ccccc1)N1CCN(c2ccc(F)cc2)CC1 (stereo not given)	none
CCOCCCNC(=O)CN1C(=O)COc2ccc(S(=O)(=O)N3CCCC3)cc21	TTR transcr act 11 | TTR inh HuH7 inactive | TTR up confirm inactive
COC(=O)c1ccccc1SC1CC(=O)N(c2ccccc2)C1=O (stereo not given)	TTR transcr act 21 | TTR inh HuH7 inactive | TTR up confirm inactive
CCOc1ccc(C(=O)NC2CCN(C(=O)NCc3ccccc3)CC2)cc1	none
COc1ccc2oc(=O)c(C(=O)Nc3ccccc3O)cc2c1	none
COC(=O)c1cnn(-c2ccc(Cl)cc2)c1/C=N/NC(=S)Nc1ccccc1	none
O=C(Nc1ccn(CCCNCc2cccc3ccccc23)c(=O)n1)OCc1ccccc1	none
CCCNC(=O)COCc1cc(-c2ccc3c(c2)OCO3)on1	none
OCCC#Cc1c(-c2ccsc2)sc2ccccc12	TTR transcr act 10.0 | TTR inh HuH7 inactive | TTR up confirm inactive
CCn1c(COc2ccc3c(c2)OCO3)nnc1SCC(=O)O	TTR transcr act 13 | TTR inh HuH7 inactive | TTR up confirm inactive
O=C(CCC1=NS(=O)(=O)c2ccccc2N1)NC1CCCCCCC1	none
CN(C)CCCn1c(NCc2ccc3c(c2)OCO3)nc2ccccc21	TTR transcr act 10 | TTR inh HuH7 inactive | TTR up confirm inactive
CCCCCCCCN1C(=O)[C@@H](CC(=O)NCc2ccccc2)C[C@@]2(C(=O)OC)C1=C[C@H](C(C)C)O[C@@H]2C1CC1	none
CCOC(=O)c1c(C)[nH]c(C)c1C(=O)COC(=O)c1c(OC)cccc1OC	none
COc1cc(C(=O)N2CCN(C(=O)C3COc4ccccc4O3)CC2)cc(OC)c1OC (stereo not given)	none
Cc1ccc(C)c(N2CCN(C(c3ccccc3)c3nnnn3C(C)(C)C)CC2)c1 (stereo not given)	none
CCC(=O)Nc1cnc(NC(=O)c2cccc(F)c2)cc1C	none
CCC(C)N1C(=O)c2ccccc2C1C(=O)NC1CCCCCC1 (stereo not given)	TTR transcr act 15 | TTR inh HuH7 inactive | TTR up confirm inactive
Cn1cc([N+](=O)[O-])c(C(=O)NCc2ccccc2)n1	none
CCCSc1cc(=O)n(-c2ccccc2)nc1C(=O)O	none
COc1ccc(NC(=O)c2sccc2C)c([N+](=O)[O-])c1	none
CN(C)CC(=O)c1c(N)n(Cc2ccccc2)c(=O)n(C)c1=O	none
COc1ccccc1CNC(=O)N1CCN(S(=O)(=O)c2ccccc2)CC1	none
